The results in this text go back to PubChem BioAssay.

Structures are written as SMILES. Unmarked numbers belong to inactive results. For some of these results: Measured potencies and affinities stand elsewhere. Calls of active or inactive are those of the source. Unless noted, no rule for the calls is given here.

A short description of assay [1]: antimalarial activity against Dd2 strain (AID 2302;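 active = growth inhibition above 50% at the single 2 µM test dose, taken to imply half-maximal potency below 2 µM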;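 also: 0% = DMSO untreated growth and 100% = chloroquine plus artemisinin killed control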). As to conditions: P. falciparum Dd2 in RBCs, LDH growth readout, 72 h; at 2 µM; active compounds read high.
Assay [2] in a line: human hepatoma cell viability loss – ATP luminescence, cytotoxicity control for P. falciparum antimalarial project, primary screen (AID 2303;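 active = inhibition above 50%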;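 also: 0% = DMSO wells and 100% = digitonin-killed cells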). As to conditions: HepG2 viability, 24-48 h, at 10 µM, active compounds read high.
Assay [3] concerns the target L-lactate dehydrogenase (Plasmodium falciparum (isolate CDC / Honduras)) (UniProt Q27743). The assay can be described thus: PfLDH activity inhibition – cell lysate, 3D7 strain, counter-screen for P. falciparum growth inhibition project (AID 2304).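 Also: 0% = vehicle and 100% = reference inhibitor.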 As to conditions: P. falciparum 3D7 crude extract, LDH APAD/NBT absorbance; at 2 µM; active compounds read high.
Assay [4] can be described thus: inhibition of 3D7 malaria parasite growth – strain 3D7 (AID 2306).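 Also: 0% = DMSO wells and 100% = chloroquine plus artemisinin control wells.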 As to conditions: P. falciparum 3D7 erythrocytic growth, LDH absorbance, 72 h; at 2 µM; active compounds read high.
Assay [5] addresses Calcium-dependent protein kinase 1 (Plasmodium falciparum (isolate 3D7)) (UniProt P62344). The assay can be described thus: PfCDPK1 kinase inhibitors, biochemical, TCAMS library (AID 1159585; cut-off not given, nearly all actives have IC50 up to about 0.98 µM;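 also: inhibitors leave more ATP so luminescence rises with inhibition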). As to conditions: recombinant PfCDPK1, Kinase-Glo ATP depletion luminescence.
For assay [6], the target named is Plasmodium falciparum protein kinase 6 (PK6, PF3D7_1337100) (UniProt Q8IDW1). The assay can be described thus: PfPK6 kinase inhibitors, biochemical, TCAMS library (AID 1159586). As to conditions: recombinant PfPK6, Kinase-Glo ATP depletion luminescence.
For assay [7], the target named is Protein kinase 7 (PK7), Plasmodium falciparum 3D7 (PF3D7_0213400) (UniProt Q7YTF7). In words: inhibition of Plasmodium PK7 catalytic activity – biochemical, TCAMS antimalarial set, Kinase-Glo luminescence (AID 1159587). As to conditions: recombinant PfPK7, Kinase-Glo ATP depletion luminescence.
Assay [8] concerns the target Calcium-dependent protein kinase 4 (Plasmodium falciparum (isolate 3D7)) (UniProt Q8IBS5). In words: PfCDPK4 kinase inhibitors, biochemical, TCAMS library (AID 1159588; cut-off not given, nearly all actives have IC50 up to about 0.91 µM). As to conditions: recombinant PfCDPK4, Kinase-Glo ATP depletion luminescence.

Chain of Calcium-dependent protein kinase 1 (Plasmodium falciparum (isolate 3D7)) (P62344 whole entry, looked up): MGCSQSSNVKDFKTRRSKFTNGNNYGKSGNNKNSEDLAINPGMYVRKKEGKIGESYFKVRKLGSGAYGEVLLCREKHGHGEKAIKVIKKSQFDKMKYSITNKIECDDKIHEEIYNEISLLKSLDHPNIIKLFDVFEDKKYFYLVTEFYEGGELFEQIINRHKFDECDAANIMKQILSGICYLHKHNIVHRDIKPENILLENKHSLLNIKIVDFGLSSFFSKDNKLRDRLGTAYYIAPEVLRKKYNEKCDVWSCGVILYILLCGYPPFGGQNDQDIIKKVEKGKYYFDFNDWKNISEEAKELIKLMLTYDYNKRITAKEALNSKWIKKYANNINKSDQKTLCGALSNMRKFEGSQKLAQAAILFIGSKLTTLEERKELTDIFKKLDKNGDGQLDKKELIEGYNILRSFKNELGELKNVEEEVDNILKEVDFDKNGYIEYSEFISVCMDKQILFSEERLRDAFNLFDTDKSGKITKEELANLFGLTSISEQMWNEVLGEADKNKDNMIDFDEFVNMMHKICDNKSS
Chain of Protein kinase 7 (PK7), Plasmodium falciparum 3D7 (PF3D7_0213400) (Q7YTF7 1-343): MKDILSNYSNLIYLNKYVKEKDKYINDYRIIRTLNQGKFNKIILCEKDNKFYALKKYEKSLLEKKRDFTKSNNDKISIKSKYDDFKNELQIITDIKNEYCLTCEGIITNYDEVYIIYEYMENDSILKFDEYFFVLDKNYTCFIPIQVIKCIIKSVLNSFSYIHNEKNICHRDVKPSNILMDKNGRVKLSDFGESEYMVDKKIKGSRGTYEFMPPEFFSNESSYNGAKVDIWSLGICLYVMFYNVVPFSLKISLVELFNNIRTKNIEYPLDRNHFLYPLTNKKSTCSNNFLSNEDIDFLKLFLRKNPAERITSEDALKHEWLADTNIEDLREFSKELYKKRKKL
Chain of Calcium-dependent protein kinase 4 (Plasmodium falciparum (isolate 3D7)) (Q8IBS5 whole entry, looked up): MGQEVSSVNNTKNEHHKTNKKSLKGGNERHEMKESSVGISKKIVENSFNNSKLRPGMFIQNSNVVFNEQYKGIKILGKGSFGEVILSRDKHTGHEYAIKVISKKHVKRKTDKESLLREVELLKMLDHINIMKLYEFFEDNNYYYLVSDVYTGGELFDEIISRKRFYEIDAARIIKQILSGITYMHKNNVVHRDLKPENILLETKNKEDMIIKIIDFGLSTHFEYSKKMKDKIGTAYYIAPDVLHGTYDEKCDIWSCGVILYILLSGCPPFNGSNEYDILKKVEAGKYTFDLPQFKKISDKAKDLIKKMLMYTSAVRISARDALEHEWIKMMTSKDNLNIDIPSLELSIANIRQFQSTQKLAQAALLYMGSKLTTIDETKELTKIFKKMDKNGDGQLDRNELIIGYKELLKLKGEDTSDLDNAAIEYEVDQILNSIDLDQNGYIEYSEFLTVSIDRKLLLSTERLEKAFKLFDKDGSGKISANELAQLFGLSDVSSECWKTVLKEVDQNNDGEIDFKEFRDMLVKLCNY
Chain of Plasmodium falciparum protein kinase 6 (PK6, PF3D7_1337100) (Q8IDW1 1-305): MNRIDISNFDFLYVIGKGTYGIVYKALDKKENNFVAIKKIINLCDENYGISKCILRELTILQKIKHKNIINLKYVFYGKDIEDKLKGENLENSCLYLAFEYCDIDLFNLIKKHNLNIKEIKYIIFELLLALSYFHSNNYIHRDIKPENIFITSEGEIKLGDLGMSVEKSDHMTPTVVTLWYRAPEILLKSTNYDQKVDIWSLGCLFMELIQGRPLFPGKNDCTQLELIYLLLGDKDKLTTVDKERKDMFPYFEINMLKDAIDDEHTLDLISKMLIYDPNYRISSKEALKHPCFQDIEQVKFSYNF
Chain of L-lactate dehydrogenase (Plasmodium falciparum (isolate CDC / Honduras)) (Q27743 whole entry, looked up): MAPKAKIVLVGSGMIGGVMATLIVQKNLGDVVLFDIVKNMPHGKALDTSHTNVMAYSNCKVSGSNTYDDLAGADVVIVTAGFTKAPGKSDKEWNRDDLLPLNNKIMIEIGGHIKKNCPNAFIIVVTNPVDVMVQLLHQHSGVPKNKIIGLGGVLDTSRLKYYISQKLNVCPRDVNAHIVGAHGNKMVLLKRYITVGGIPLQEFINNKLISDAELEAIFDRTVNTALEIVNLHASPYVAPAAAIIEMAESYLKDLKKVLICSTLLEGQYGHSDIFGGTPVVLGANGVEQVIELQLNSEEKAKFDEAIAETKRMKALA

On to `COc1ccc(CC2(c3ccc(F)cc3)N=C(N)N(CCCc3ccc(F)c(F)c3)C2=O)cc1` (stereo not given), for which the growth inhibition in assay [1] and in assay [4] was 98% (active) in each case. Besides, the inhibition in assay [2] is 42%; in assay [3], 5%. The result in assay [5], in assay [6], in assay [7] and in assay [8] was inactive.
As to `CN1CCN(CCCN(Cc2ccc(-c3ccc(CNCCc4ccccc4)cc3)cc2)C(=O)c2cccs2)CC1`, the growth inhibition in assay [1] is 78% (active); in assay [4], 98% (active). For the same molecule, the inhibition in assay [2] is 32%; in assay [3] it was 3%. In addition, the outcome in assay [5], in assay [6], in assay [7] and in assay [8] was inactive.
Consider `Cc1ccc(Oc2ccccc2NC(=O)CCc2nc3ccccc3c(=O)[nH]2)cc1`, for which the growth inhibition in assay [1] was 99% (active); in assay [4] it was 100% (active). Further, the inhibition in assay [2] is 3%; in assay [3] it was -3%. Moreover, the result in assay [5], in assay [6], in assay [7] and in assay [8] was inactive.
For `CC(C)c1cccc(OCC2CCN(c3ncc(C(=O)NC4CC4)cc3Cl)CC2)c1`, the growth inhibition was 95% (active) in assay [1] and 94% (active) in assay [4]. In addition, the inhibition in assay [2] was 9%; in assay [3], -1%. For the same molecule, the outcome in assay [5], in assay [6], in assay [7] and in assay [8] was inactive.
For `O=C(Nc1ccc(OC2CCN(Cc3ccsc3)C2)c(Cl)c1)c1ccco1` (stereo not given), the growth inhibition was 96% (active) in assay [1] and 93% (active) in assay [4]. Moreover, the inhibition is -6% in assay [2] and -5% in assay [3]. Also, the result in assay [5], in assay [6], in assay [7] and in assay [8] was inactive.
As to `COc1cc(NCC(O)CNc2cc(OC)c3ccccc3n2)nc2ccccc12`, the growth inhibition in assay [1] was 93% (active); in assay [4], 100% (active). The inhibition was 42% in assay [2] and 5% in assay [3]. The outcome in assay [5], in assay [6], in assay [7] and in assay [8] was inactive.
With `Nc1nc(N)c2c(Cl)c(N3CCOCC3)ccc2n1`, the growth inhibition in assay [1] was 3%; in assay [4], 96% (active). The values for the inhibition in assay [2] and in assay [3] were 65% (active) and 1%, respectively. The outcome in assay [5], in assay [6], in assay [7] and in assay [8] was inactive.
`CCNc1cc(C(=O)N[C@@H](Cc2ccccc2)[C@H](O)CNC2(C(C)C)CCC2)cc(N2CCCCS2(=O)=O)c1`: the growth inhibition in assay [1] is 85% (active); in assay [4], 99% (active). Also, the inhibition in assay [2] is -3%; in assay [3], -2%. Also, the outcome in assay [5], in assay [6], in assay [7] and in assay [8] was inactive.
Consider `O=C(NCC1CCN(Cc2cccc(C(F)(F)F)c2)C1)c1cc(-c2cccc(C(F)(F)F)c2)cs1` (stereo not given), for which the growth inhibition was 74% (active) in assay [1] and 100% (active) in assay [4]. The inhibition in assay [2] is 35%; in assay [3], -2%. The result in assay [5], in assay [6], in assay [7] and in assay [8] was inactive.
For the molecule `COc1ccc(Cl)cc1NC(=O)Nc1ccnc2ccccc12`, the growth inhibition in assay [1] was 44%; in assay [4], 101% (active). Moreover, the inhibition in assay [2] was 13%; in assay [3] it was -6%. For the same molecule, the result in assay [5], in assay [6], in assay [7] and in assay [8] was inactive.
`CCN(CC)S(=O)(=O)n1ncc2c3c(N)nc(N)nc3ccc21`: the growth inhibition in assay [1] was 16%; in assay [4], 93% (active). In addition, the inhibition in assay [2] was 67% (active); in assay [3], 3%. The outcome in assay [5], in assay [6], in assay [7] and in assay [8] was inactive.
As to `NC(N)=NN=CC(=O)Nc1ccc(C(F)(F)F)cc1`, the figures for the growth inhibition in assay [1] and in assay [4] were 9% and 100% (active), respectively. Moreover, the inhibition in assay [2] is 5%; in assay [3] it was 1%. Moreover, the result in assay [5], in assay [6], in assay [7] and in assay [8] was inactive.
With `COc1cc(CCN=C(N)/C=C/c2ccc(Cl)cc2)ccc1Cl`, the growth inhibition in assay [1] is 16%; in assay [4], 100% (active). Besides, the inhibition in assay [2] was 68% (active); in assay [3] it was 3%. In addition, the outcome in assay [5], in assay [6], in assay [7] and in assay [8] was inactive.
As for `N#Cc1ccc(C(=O)NC2CCN(CCCCCNC(=O)/C=C/c3ccc(Cl)c(Cl)c3)CC2)cc1`, the growth inhibition in assay [1] was 1%; in assay [4], 98% (active). For the same molecule, the values for the inhibition in assay [2] and in assay [3] were 13% and -4%, respectively. Moreover, the outcome in assay [5], in assay [6], in assay [7] and in assay [8] was inactive.
On to `CC(COc1ccc2c(c1)OC(C)(C)CC2c1ccccc1)NCC(O)c1cccc(Cl)c1` (stereo not given), for which the growth inhibition in assay [1] is 96% (active); in assay [4], 98% (active). Also, the inhibition in assay [2] was 1%; in assay [3], 3%. Also, the result in assay [5], in assay [6], in assay [7] and in assay [8] was inactive.
In the case of `Cn1ccnc1CCC(=O)Nc1ccc(Cl)cc1C(=O)Nc1ccc(Cl)cc1`, the growth inhibition in assay [1] was 3%; in assay [4], 92% (active). For the same molecule, the inhibition in assay [2] is 28%; in assay [3], 4%. Moreover, the result in assay [5], in assay [6], in assay [7] and in assay [8] was inactive.
Regarding `Cc1cccc2[nH]c(-c3cccc(-c4cccc(CNCCc5cccn5C)c4)c3)nc12`, the growth inhibition in assay [1] was 49%; in assay [4], 91% (active). The inhibition in assay [2] is 4%; in assay [3], 2%. The outcome in assay [5], in assay [6], in assay [7] and in assay [8] was inactive.
Turning to `COc1cccc(CCN(Cc2ccccc2-c2ccc(CNC3CC(C)(C)NC(C)(C)C3)cc2)C(=O)NC2CCCCC2)c1`, the values for the growth inhibition in assay [1] and in assay [4] were 99% (active) and 103% (active), respectively. For the same molecule, the inhibition in assay [2] was 97% (active); in assay [3], -1%. Besides, the result in assay [5], in assay [6], in assay [7] and in assay [8] was inactive.
For the molecule `CN1CCC(C(=O)N(Cc2ccc(-c3ccc(CNCCc4ccc(S(C)(=O)=O)cc4)cn3)cc2)C2Cc3ccccc3C2)CC1`, the growth inhibition in assay [1] was 49%; in assay [4], 98% (active). The figures for the inhibition in assay [2] and in assay [3] were 21% and -2%, respectively. For the same molecule, the result in assay [5], in assay [6], in assay [7] and in assay [8] was inactive.
For the molecule `Nc1c2c(nc3ccc(NC(=O)c4ccc([N+](=O)[O-])cc4)cc13)CCCC2`, the growth inhibition in assay [1] is 72% (active); in assay [4], 102% (active). For the same molecule, the results for the inhibition in assay [2] and in assay [3] were 19% and 0%, respectively. Moreover, the result in assay [5], in assay [6], in assay [7] and in assay [8] was inactive.
